Source: the supplement of paper PMC10849652
Of roughly 7,900 targets only a part is listed; those with a hit were picked by preference. About 0.6% of all pairs of compound and target were hits. A number with no mark means an inactive call.

Legend:
Test in all cases: log2 fold change, soluble protein after heating vs DMSO (PISA); higher = thermal stabilisation; K562 cells, 10 uM, 30 min; active = over 0.2 and 3.5 SD of the protein, either way, in both replicates (recomputed)
erlotinib = compound: C#Cc1cccc(Nc2ncnc3cc(OCCOC)c(OCCOC)cc23)c1 [erlotinib]
Summary of the method: (§1)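 Soluble protein was quantified by TMTpro 16plex LC-MS/MS after channel sums were equalised. It was obtained as the supernatant after 21,000xg for 90 min from pooled aliquots of K562 cells (2×10^6 cells/mL, 10 μM compound, 30 min) heated for 3 min across 48°C-58°C and extracted in PBS with 0.5% NP-40 at 4°C. Thermal stability values are relative to control samples and come from duplicates. They are given as log2 fold changes.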

[1] = compound: C/C(=N\NC(=O)C1=CC(=CC=C1)S(=O)(=O)N2CCOCC2)/C3=C(C=CC(=C3)Cl)O
Summary of the method: as §1

[2] = compound: C1=CC(=C(C=C1Cl)C2=NC3=NC=CN=C3C(=N2)NC4=CC=NC=C4)F
Summary of the method: as §1

[3] = compound: C1=CC(=CC=C1C2=NC3=C(N2)C=C(C=C3)C(=O)N)OC4=CC=C(C=C4)Cl
Summary of the method: as §1

[4] = compound: C1=CC2=C(C=CC(=C2)/C=C\3/C(=O)NC(=NCC4=CC=CS4)S3)N=C1
Summary of the method: as §1

[5] = compound: C1=CC2=NC=CN=C2C=C1/C=C/3\C(=O)NC(=O)S3
Summary of the method: as §1

[6] = compound: C1=CC=C(C=C1)C2=NC(=C(N2)C3=CC=NC=C3)C4=CC(=C(C=C4)Cl)O
Summary of the method: as §1

[7] = compound: C1=CC=C2C(=C1)C3=NNC4=CC=CC(=C43)C2=O
Summary of the method: as §1

[8] = compound: C1CCN(C1)C(=O)NC2=CC=CC(=C2)NC3=NC=C(C(=N3)NCCC4=CN=CN4)Br
Summary of the method: as §1

[9] = compound: C1CN(CCC1(CC2=CC=C(C=C2)Cl)N)C3=NC=NC4=C3C=CN4
Summary of the method: as §1

Chain of UniProt Q02156 (Q02156 whole entry, looked up): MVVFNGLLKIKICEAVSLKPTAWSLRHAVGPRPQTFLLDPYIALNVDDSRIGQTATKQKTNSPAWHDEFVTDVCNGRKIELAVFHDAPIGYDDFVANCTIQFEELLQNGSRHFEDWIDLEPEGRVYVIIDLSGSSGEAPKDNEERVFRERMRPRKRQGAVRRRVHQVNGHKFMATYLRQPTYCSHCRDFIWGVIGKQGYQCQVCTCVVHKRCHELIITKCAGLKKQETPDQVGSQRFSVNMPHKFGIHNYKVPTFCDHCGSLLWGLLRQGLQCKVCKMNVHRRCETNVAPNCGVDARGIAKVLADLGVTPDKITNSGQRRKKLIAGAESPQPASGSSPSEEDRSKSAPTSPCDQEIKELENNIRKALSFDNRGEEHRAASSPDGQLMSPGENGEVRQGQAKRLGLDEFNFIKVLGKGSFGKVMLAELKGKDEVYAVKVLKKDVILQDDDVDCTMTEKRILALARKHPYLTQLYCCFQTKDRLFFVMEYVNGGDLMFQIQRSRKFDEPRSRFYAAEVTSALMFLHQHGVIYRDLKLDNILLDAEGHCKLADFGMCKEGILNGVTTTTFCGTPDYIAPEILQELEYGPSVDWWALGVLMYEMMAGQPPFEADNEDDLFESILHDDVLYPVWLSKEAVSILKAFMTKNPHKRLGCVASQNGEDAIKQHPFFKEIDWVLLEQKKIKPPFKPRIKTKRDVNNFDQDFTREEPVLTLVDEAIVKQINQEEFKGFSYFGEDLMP
Chain of UniProt P25788 (P25788 whole entry, looked up): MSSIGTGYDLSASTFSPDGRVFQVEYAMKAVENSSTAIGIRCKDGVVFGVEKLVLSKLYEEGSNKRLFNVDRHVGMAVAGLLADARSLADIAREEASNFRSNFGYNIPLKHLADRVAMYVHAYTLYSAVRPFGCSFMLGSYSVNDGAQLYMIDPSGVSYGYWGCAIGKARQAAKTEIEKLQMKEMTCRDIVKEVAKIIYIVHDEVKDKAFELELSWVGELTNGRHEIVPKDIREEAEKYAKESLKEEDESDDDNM
Chain of UniProt Q8WUM4 (Q8WUM4 whole entry, looked up): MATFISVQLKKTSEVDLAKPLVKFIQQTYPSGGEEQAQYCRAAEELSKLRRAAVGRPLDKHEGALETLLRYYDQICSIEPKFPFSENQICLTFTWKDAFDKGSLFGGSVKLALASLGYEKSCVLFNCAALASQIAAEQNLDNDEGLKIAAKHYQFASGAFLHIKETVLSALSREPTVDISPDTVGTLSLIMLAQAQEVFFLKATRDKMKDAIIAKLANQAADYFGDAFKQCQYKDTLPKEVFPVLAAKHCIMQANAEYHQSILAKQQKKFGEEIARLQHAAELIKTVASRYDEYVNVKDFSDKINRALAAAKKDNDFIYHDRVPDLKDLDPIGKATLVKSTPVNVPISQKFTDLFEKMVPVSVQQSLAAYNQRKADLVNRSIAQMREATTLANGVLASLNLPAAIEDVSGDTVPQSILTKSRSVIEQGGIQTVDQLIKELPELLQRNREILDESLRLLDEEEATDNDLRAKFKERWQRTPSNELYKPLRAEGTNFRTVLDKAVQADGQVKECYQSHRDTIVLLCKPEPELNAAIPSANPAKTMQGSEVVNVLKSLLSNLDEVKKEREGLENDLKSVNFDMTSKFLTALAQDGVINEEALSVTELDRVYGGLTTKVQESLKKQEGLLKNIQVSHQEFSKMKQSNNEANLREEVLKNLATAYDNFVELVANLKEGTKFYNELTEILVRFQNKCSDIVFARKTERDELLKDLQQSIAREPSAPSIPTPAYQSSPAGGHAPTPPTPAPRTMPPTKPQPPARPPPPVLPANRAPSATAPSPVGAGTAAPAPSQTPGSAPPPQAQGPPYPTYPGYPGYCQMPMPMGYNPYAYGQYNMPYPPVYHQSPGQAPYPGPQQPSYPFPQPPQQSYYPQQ
Chain of UniProt Q15126 (Q15126 whole entry, looked up): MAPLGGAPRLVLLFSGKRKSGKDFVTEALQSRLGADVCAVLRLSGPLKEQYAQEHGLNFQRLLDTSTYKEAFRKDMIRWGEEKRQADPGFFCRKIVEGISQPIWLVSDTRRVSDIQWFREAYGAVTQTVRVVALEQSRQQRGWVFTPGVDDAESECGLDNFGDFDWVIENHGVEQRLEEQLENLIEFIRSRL
Chain of UniProt Q8NHP8 (Q8NHP8 whole entry, looked up): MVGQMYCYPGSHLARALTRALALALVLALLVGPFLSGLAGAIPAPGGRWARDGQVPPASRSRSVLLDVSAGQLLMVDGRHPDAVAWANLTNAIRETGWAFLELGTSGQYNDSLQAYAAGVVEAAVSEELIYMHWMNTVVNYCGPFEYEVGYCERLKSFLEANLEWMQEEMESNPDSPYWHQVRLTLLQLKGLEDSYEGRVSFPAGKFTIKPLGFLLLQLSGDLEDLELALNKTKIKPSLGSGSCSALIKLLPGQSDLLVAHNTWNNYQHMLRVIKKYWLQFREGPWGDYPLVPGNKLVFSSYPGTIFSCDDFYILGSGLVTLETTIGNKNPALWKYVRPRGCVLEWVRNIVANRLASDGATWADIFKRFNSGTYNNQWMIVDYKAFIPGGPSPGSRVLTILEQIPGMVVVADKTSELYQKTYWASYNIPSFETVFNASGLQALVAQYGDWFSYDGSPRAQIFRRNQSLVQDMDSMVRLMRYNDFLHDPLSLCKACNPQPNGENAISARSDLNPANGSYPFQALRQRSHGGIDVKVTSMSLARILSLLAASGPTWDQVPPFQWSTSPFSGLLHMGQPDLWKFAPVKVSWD
Chain of UniProt Q8IZL8 (Q8IZL8 whole entry, looked up): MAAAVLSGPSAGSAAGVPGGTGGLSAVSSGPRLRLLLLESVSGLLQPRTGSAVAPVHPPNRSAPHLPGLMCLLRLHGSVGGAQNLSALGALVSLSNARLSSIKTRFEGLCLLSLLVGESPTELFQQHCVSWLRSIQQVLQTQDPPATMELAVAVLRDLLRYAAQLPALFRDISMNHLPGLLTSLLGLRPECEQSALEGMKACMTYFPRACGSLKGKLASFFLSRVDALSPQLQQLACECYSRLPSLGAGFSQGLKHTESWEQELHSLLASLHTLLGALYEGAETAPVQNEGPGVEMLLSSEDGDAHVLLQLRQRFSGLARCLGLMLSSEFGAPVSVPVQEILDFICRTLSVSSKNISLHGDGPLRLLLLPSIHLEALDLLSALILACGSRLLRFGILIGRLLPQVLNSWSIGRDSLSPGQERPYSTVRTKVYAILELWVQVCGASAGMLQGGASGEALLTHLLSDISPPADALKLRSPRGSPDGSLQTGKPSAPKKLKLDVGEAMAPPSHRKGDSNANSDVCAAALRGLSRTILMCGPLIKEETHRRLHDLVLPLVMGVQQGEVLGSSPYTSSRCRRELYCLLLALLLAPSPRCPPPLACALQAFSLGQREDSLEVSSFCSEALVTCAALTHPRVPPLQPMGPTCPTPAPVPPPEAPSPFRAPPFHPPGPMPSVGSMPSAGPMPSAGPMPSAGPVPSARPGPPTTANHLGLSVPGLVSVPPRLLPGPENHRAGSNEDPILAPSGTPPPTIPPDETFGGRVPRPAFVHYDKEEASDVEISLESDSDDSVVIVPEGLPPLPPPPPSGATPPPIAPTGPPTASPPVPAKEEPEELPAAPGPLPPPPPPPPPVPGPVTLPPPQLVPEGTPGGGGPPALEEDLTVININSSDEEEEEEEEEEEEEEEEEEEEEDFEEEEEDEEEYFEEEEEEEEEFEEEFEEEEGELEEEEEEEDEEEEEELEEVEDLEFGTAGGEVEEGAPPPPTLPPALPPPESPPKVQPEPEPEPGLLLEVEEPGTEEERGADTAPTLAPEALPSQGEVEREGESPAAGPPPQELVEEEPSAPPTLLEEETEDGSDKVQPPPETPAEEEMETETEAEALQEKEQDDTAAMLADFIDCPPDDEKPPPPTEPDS
Chain of UniProt Q15172 (Q15172 whole entry, looked up): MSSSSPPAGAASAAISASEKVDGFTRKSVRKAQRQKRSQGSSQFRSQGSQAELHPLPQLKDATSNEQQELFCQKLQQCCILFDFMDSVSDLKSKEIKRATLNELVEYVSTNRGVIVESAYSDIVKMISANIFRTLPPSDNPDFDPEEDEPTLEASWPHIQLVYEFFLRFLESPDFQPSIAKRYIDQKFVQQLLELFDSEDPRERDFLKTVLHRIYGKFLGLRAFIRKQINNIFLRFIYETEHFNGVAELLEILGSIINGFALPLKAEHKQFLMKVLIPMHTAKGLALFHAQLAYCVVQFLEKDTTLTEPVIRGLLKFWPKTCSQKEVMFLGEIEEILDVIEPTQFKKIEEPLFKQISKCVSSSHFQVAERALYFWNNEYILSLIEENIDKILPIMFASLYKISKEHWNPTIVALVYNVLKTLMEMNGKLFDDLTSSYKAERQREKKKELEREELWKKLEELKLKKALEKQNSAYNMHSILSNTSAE
Chain of UniProt O15530 (O15530 whole entry, looked up): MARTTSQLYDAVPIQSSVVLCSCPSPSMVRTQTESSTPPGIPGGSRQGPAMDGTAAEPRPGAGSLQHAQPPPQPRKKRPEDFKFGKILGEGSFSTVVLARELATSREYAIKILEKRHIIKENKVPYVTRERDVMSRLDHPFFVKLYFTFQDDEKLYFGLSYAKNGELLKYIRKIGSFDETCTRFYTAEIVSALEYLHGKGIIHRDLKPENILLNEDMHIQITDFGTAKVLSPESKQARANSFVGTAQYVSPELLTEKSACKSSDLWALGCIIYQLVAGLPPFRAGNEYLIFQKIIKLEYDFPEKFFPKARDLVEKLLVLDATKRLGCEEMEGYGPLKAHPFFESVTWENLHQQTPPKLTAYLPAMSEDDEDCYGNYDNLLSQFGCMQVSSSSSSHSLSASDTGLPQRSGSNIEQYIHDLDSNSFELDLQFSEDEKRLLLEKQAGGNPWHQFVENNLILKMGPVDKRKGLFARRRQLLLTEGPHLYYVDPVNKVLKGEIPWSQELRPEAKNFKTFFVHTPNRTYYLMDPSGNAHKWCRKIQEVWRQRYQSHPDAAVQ
Chain of UniProt Q7RTV0 (Q7RTV0 whole entry, looked up): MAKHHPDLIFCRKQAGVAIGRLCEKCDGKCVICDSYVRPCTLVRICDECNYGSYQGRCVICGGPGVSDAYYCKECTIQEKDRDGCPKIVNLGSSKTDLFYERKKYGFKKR

Target | log2 fold change (erlotinib) | log2 fold change [1] | log2 fold change [2] | log2 fold change [3] | log2 fold change [4] | log2 fold change [5] | log2 fold change [6] | log2 fold change [7] | log2 fold change [8] | log2 fold change [9]
PPP2R5C isoform 4 (UniProt Q13362) | 0.036 | -0.022 | 0.218 | -0.025 | -0.039 | -0.004 | -0.029 | -0.015 | 0 | 0.019
PYGL (UniProt P06737) | -0.012 | -0.008 | 0.001 | 0.037 | 0.047 | -0.007 | -0.02 | 0.008 | -0.004 | 0.08
PRPF38B (UniProt Q5VTL8) | -0.016 | 0.022 | -0.049 | 0.082 | -0.184 | -0.085 | -0.027 | -0.146 | -0.018 | -0.054
PSME4 (UniProt Q14997) | -0.011 | 0.017 | -0.028 | 0.065 | 0.055 | 0.022 | -0.007 | 0.027 | 0.008 | 0.014
PELP1 (UniProt Q8IZL8) | 0.082 | 0.044 | -0.035 | 0.008 | -0.032 | -0.008 | 0.007 | -0.053 | -0.041 | 0.08
PTGFRN (UniProt Q9P2B2) | 0.019 | -0.006 | 0.021 | 0 | -0.034 | 0.01 | 0.015 | -0.053 | -0.027 | 0.11
PCGF2 (UniProt P35227) | 0.11 | 0.037 | 0.001 | -0.013 | 0.177 | -0.023 | 0.053 | -0.002 | -0.057 | -0.061
PLBD2 (UniProt Q8NHP8) | -0.022 | -0.048 | 0.026 | 0.01 | 0.009 | 0.037 | 0.01 | -0.02 | -0.018 | 0.018
PLIN2 (UniProt Q99541) | 0.033 | 0.028 | 0.043 | -0.038 | 0.023 | 0.101 | 0 | -0.089 | 0.028 | -0.068
PMVK (UniProt Q15126) | 0.001 | -0.518 | 0.006 | 0.042 | 0.052 | -0.045 |  | -0.115 | -0.006 | 0.15
PRIM1 (UniProt P49642) | 0.005 | 0.011 | -0.044 | 0.049 | -0.005 | 0.027 | -0.09 | 0.061 | -0.033 | -0.074
PIK3CD (UniProt O00329) | -0.044 | -0.224 | 0.095 | 0.181 | 0.114 | 0.241 | -0.052 | -0.063 | -0.077 | -0.013
POMP (UniProt Q9Y244) | 0.003 | -0.018 | 0.373 (active) | 0.015 | -0.073 | 0.086 | -0.018 | 0.003 | 0.061 | -0.034
PRMT7 (UniProt Q9NVM4) | 0.093 | 0.132 | 0.064 | -0.017 | 0.142 | 0.018 | -0.109 | -0.039 | 0.031 | -0.031
PDCD6IP (UniProt Q8WUM4) | 0.162 | 0.167 | 0.045 | -0.044 | 0.122 | 0.014 | 0.031 | 0.043 | -0.095 | -0.122
PSMB9 (UniProt P28065) | -0.158 | -0.633 (active) | -0.116 | 0.113 | 0.174 | -0.142 |  | -0.006 |  | 
PPP2R5A (UniProt Q15172) | 0.011 | 0.098 | 0.009 | -0.022 | 0.018 | 0.055 | 0.078 | 0.017 | 0 | -0.015
PGGT1B (UniProt P53609) | 0.024 | 0.036 | 0.114 | 0.006 | 0.049 | -0.002 | 0.021 | -0.036 | 0.054 | 0.027
PHF5A (UniProt Q7RTV0) | 0.008 | -0.005 | 0.03 | -0.034 | -0.049 | 0.017 | -0.03 | -0.05 | -0.02 | 0.022
PCBP2 (UniProt F8VRH0) | -0.011 | 0.07 | 0.016 | -0.099 | -0.26 | -0.153 |  | -0.04 | -0.13 | 0.113
PCNT (UniProt O95613) | 0.284 | -0.138 | -0.095 | -0.099 | 0.15 | -0.023 | -0.079 | -0.097 | 0.065 | -0.021
PDPK1 (UniProt O15530) | 0.02 | 0.083 | 0.026 | 0.064 | 0.068 | -0.029 | 0.045 | 0.007 | 0.087 | 0.028
POLR3B (UniProt Q9NW08) | -0.022 | -0.027 | -0.003 | -0.09 | 0.004 | 0.022 | 0.025 | -0.018 | 0.194 | -0.088
PSMD7 (UniProt P51665) | -0.074 | -0.1 | -0.045 | -0.023 | -0.015 | -0.072 | 0.02 | -0.009 | 0.044 | -0.01
PIKFYVE (UniProt Q9Y2I7) | -0.174 | 0.111 | 0.082 | 0.082 | -0.007 | 0.075 | 0.04 | -0.014 | 0.037 | -0.108
PSMC6 (UniProt P62333) | -0.06 | -0.074 | -0.006 | 0.011 | -0.031 | -0.037 | 0.015 | 0.014 | 0.034 | -0.008
PSMA3 (UniProt P25788) | -0.052 | -0.075 | 0.016 | 0.028 | -0.073 | -0.025 | -0.023 | 0.002 | -0.008 | 0.044
PRKCE (UniProt Q02156) | -0.076 | 0.107 | 0.111 | 0.057 | 0.06 | 0.057 |  | 0.004 | -0.019 | -0.095
